Assay results as given in PubChem BioAssay (NCI).
Compounds without any hit were thinned out: in the full panel of roughly 83,000, 20% have a hit.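 Percent growth is the endpoint: 0 to 100 indicates growth inhibition (40 means 60% inhibition), 0 means no net growth, and negative values indicate cell death.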 Values without a mark were called inactive. Calls of active or inactive are those of the source. The calls were made as follows: active = growth percent below 10; inactive = the rest.

Columns and labels:
Assay in all cases: NCI-60 one-dose screen, 48 h (100 = growth as untreated, 0 = no growth, -100 = all killed)
Settings in all cases: 10 µM unless noted
SK-MEL-2 melanoma = tested on: SK-MEL-2 melanoma
EKVX NSCLC = tested on: EKVX NSCLC
SN12C renal = tested on: SN12C renal
UO-31 renal = tested on: UO-31 renal
TK-10 renal = tested on: TK-10 renal
ACHN renal = tested on: ACHN renal
CAKI-1 renal = tested on: CAKI-1 renal
A498 renal = tested on: A498 renal
CCRF-CEM leukemia = tested on: CCRF-CEM leukemia
RPMI-8226 leukemia = tested on: RPMI-8226 leukemia
OVCAR-8 ovarian = tested on: OVCAR-8 ovarian
OVCAR-5 ovarian = tested on: OVCAR-5 ovarian
OVCAR-4 ovarian = tested on: OVCAR-4 ovarian
SK-OV-3 ovarian = tested on: SK-OV-3 ovarian
IGROV1 ovarian = tested on: IGROV1 ovarian
OVCAR-3 ovarian = tested on: OVCAR-3 ovarian
HS 578T breast = tested on: HS 578T breast
NCI/ADR-RES ovarian = tested on: NCI/ADR-RES ovarian
MOLT-4 leukemia = tested on: MOLT-4 leukemia

| SMILES | growth (SK-MEL-2 melanoma) | growth (EKVX NSCLC) | growth (SN12C renal) | growth (UO-31 renal) | growth (TK-10 renal) | growth (ACHN renal) | growth (CAKI-1 renal) | growth (A498 renal) | growth (CCRF-CEM leukemia) | growth (RPMI-8226 leukemia) | growth (OVCAR-8 ovarian) | growth (OVCAR-5 ovarian) | growth (OVCAR-4 ovarian) | growth (SK-OV-3 ovarian) | growth (IGROV1 ovarian) | growth (OVCAR-3 ovarian) | growth (HS 578T breast) | growth (NCI/ADR-RES ovarian) | growth (MOLT-4 leukemia) [%] |
| --- | --- | --- | --- | --- | --- | --- | --- | --- | --- | --- | --- | --- | --- | --- | --- | --- | --- | --- | --- |
| CC(=O)N1CCN(Cc2ccc3c(NNC(=O)c4cnccn4)nc4cc(F)ccc4n23)CC1 | 43.5% | 16.2% | 21.4% | 10.6% | 30.3% | 11% | 13.1% | 50.2% | 9.27% (active) | 25.7% | 17.2% | 50.1% | 32.6% | 25% | 28.2% | 56.7% | 56.3% | 7.69% (active) | – |
| CN1CCN(c2ccc3c(c2)nc(NNC(=O)c2ncccn2)c2cccn23)CC1 | -7.45% (active) | -73.2% (active) | 6.25% (active) | 1.76% (active) | -87.5% (active) | -83.7% (active) | -80.9% (active) | -95% (active) | 7.34% (active) | 28.4% | -4.43% (active) | -62.9% (active) | -41.7% (active) | -13.2% (active) | 11.3% | -22.8% (active) | 26.5% | 4.15% (active) | – |
| COc1ccc(-c2nnc3ccc(N/N=C/c4ccc(C)cc4)nn23)cc1 | 108% | 68.2% | 76.9% | 33.5% | 82.7% | 59% | 54.6% | 109% | 91.8% | 94% | 41.4% | 115% | 36.9% | 79.8% | 100% | 15.6% | 29.1% | 25.8% | – |
| COc1ccc(C(=O)/C=C/c2cccc(Cl)c2)cc1S(N)(=O)=O | 80.9% | -73.5% (active) | -25.3% (active) | -67.6% (active) | -86.1% (active) | -89.3% (active) | -9.94% (active) | 111% | 6.96% (active) | -5.22% (active) | -70.3% (active) | -17.8% (active) | 46.4% | 49.8% | 6.51% (active) | -58.8% (active) | 95.4% | 14.3% | – |
| O=C(/C=C/c1ccc(O)c(O)c1)NC1CCOC1O (centres undefined) | 113% | 97.1% | 96.4% | 80.4% | 109% | 104% | 92.9% | 109% | 96.4% | 97.4% | 95.7% | 114% | 108% | 94.8% | 111% | 103% | 89.1% | 105% | 96.3 |
| O=C(Cn1c(/C=C/c2cccc([N+](=O)[O-])c2)nc2ccccc2c1=O)Nc1ccccc1 | 87.7% | 79.6% | 74.5% | 77.4% | 109% | 43.9% | 80.2% | 94.7% | 91.5% | 113% | 35.7% | 104% | 98% | 49.4% | 106% | 54.6% | 87.2% | 65% | – |
| c1ccc(-c2csc(Nc3cccc(Nc4nc(-c5ccccc5)cs4)c3)n2)cc1 | 64.9% | 37.7% | 43.4% | 32.3% | 68.6% | 36.2% | 34.9% | 85.5% | 38.6% | 49.3% | 39.9% | 64.5% | 37.6% | 97.5% | 34.1% | 53.2% | 56.5% | 26.1% | 13.7 |
| CN1CCN(Cc2ccc(C(=O)Nc3cccc(C#Cc4cccc5[nH]nc(N)c45)c3)cc2C(F)(F)F)CC1 | -88.9% (active) | -93.6% (active) | -94.7% (active) | -98.2% (active) | -96% (active) | -98.3% (active) | -88.5% (active) | -80.7% (active) | -20% (active) | -45.1% (active) | -98.1% (active) | -94.8% (active) | -60.9% (active) | -89.1% (active) | -70.8% (active) | -46.6% (active) | -17.5% (active) | -61% (active) | – |
| COc1ccccc1/C=C/C(=O)c1ccc(OC)c(S(N)(=O)=O)c1 | 78.4% | 23.2% | 15.5% | 24.7% | 41.5% | 21.4% | 20.9% | 105% | 6.32% (active) | 4.34% (active) | -9.18% (active) | 12.4% | 42.9% | 47.5% | 38.9% | 7.84% (active) | 60.4% | 22.9% | – |
